Screening results from PubChem BioAssay.
CYP2C9 inh = blocks human cytochrome P450 2C9 | P11712 | CYP2C9 Supersomes, luciferin-H conversion, luminescence | inhibition, % at 5 µM | 20% of 96,000 active | AID 777;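 active means blocking of liver enzyme CYP2C9 beyond about 50% at 5 µM, limit read from the data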
Target sequence (P11712 whole entry, looked up): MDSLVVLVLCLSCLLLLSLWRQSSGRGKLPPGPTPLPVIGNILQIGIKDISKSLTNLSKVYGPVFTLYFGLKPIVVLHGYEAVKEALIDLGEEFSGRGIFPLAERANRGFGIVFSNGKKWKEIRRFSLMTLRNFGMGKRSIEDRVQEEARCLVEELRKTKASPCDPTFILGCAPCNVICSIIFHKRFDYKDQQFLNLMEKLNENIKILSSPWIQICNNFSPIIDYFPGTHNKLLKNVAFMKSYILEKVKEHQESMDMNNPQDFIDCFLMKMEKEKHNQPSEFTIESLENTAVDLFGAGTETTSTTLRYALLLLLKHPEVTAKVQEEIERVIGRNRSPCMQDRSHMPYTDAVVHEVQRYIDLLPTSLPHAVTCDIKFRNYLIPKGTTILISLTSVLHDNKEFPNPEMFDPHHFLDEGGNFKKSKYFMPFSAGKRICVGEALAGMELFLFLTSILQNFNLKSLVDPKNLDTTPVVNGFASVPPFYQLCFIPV
EphB4 antag = blocks human EphB4 binding to ephrin-B2 | P54760 | EphB4 LBD / TNYL-RAW-Alexa532 peptide, fluorescence polarization | inhibition, % at 7 µM | 0.15% of 97,000 active;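 active means inhibition above the screen-wide mean inhibition plus 3 SD, cut at about 15% in these data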;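 further: 0% = DMSO wells and 100% = excess unlabeled TNYL-RAW peptide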
CYP2C19 act = cytochrome P450 2C19 (human) activation. P33261. recombinant CYP2C19, luciferin-H EGE luminescence; stronger effect = higher value; 0 = fully inhibited enzyme, 1 = untreated enzyme. activation factor at 5 µM. 96,000 tested, under 10 active. AID 1025;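 active means activation factor of at least 2 at 5 µM in the primary screen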;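 further: 0 = wells with 2.5 mM tranylcypromine and 1 = vehicle-only wells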
CYP2C9 act = activators of human CYP2C9 | recombinant CYP2C9, luciferin-H conversion, luminescence; stronger effect = higher value; factor 1 = untreated enzyme, 0 = blocked | activation factor at 5 µM | 1.4% of 96,000 active | AID 1024;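 active means activation factor of 2 or more for CYP2C9 at a 5 µM dose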;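 further: 0 = sulfaphenazole-blocked wells and 1 = vehicle-only wells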
CYP2C19 inh = human CYP2C19 inhibition | inhibition, % at 5 µM | CYP2C19 Supersomes, luciferin-H EGE luminescence, 30 min | AID 778 | 21% of 96,000 active;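 active means CYP2C19 inhibition above a set limit at 5 µM in the primary screen, cut at about 50% in these data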;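 further: plate controls were negative control wells for no effect and 2.5 mM tranylcypromine positive control for full effect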
Starred values were filed as active, the others as inactive; x = no result shown. Rows were chosen to be rich in hits. Some 27% of all compounds tested hit in one or more screens of this group.

SMILES	CYP2C9 inh	EphB4 antag	CYP2C19 act	CYP2C9 act	CYP2C19 inh
c1ccc(Cc2cc(-c3ccccc3)on2)cc1	x	5.4	x	x	x
O=C(Nc1ccc(-n2cnnn2)cc1)C1CCCN1C(=O)NC1CCCCC1 (stereo unspecified)	58.7*	-4.8	0.3	0.4	66.5*
Cn1c(=O)n(CCOc2ccc(Cl)cc2Cl)c2ccccc21	12.8	0.7	0.8	0.9	17.7
COc1ccc(OC)c(NC(=O)CSc2nnc(Cc3cccn3C)n2CCc2ccccc2)c1	37.3	3.0	0.6	0.6	35.8
Clc1ccccc1-c1nc2ccccc2c2nncn12	16.1	4.6	0.4	0.8	62.2*
O=S(=O)(Nc1nc2ccccc2nc1NCC1CCCO1)c1cccs1 (stereo unspecified)	92.1*	-1.4	0.9	0.1	14.5
N#Cc1ccccc1Sc1ccccc1C(=O)OCc1nnc(-c2ccccc2)o1	58.4*	-1.3	0.3	0.4	68.8*
COC(=O)c1c(C)n(-c2ccc(C)cc2)c2ccc(O)cc12	25.1	1.6	0.5	0.7	53.0*
COC(=O)NCC(c1cccnc1)N1CCN(c2ccccc2OC)CC1 (stereo unspecified)	-8.6	-4.3	0.6	1.1	42.3
Cc1cccc(OCc2nnc(SCc3nc4ccccc4c(=O)[nH]3)o2)c1	48.0	-7.2	0.5	0.5	54.5*
Cc1cccc(C(=O)/C=C2/c3ccccc3CC(C)(C)N2C)c1	85.2*	2.8	0.1	0.1	86.8*
CCCOc1ccccc1NC(=O)c1ccc(N)cc1	-167.7	1.4	0.6	2.7*	38.9
Cn1c(=O)c2c(nc(NCC(O)CO)n2CCc2ccccc2)n(C)c1=O (stereo unspecified)	5.7	2.6	1	0.9	2.3
Cc1ccccc1CN1CCN(CC2CC3C=CC2C3)CC1 (stereo unspecified)	13.2	-2.0	0.4	0.9	61.0*
O=C(Nc1ccc2c(c1)OCO2)c1cc2nc(C3CC3)cc(C(F)(F)F)n2n1	21.4	0.5	0.8	0.8	17.6
C/C(N)=C(/C#N)C(=O)COC(=O)c1ccc(C)c(S(=O)(=O)N2CCCCC2)c1	62.3*	0.0	0.2	0.4	81.2*
Oc1oc(-c2ccccc2)nc1C=NCc1ccccc1	69.2*	-4.5	0.2	0.3	78.3*
O=C(Nc1ccc(S(=O)(=O)N2CCN(Cc3ccccc3)CC2)cc1)c1cnccn1	51.6*	-3.4	0.7	0.5	28.7
COc1ccc2c(c1)-c1ccccc1S(=O)(=O)N2C	19.6	0.4	0.7	0.8	27.9
O=C(Cc1ccccc1)NCCCc1ccccc1	36.3	-0.3	0.3	0.6	67.7*
O=C(c1ncn[nH]1)N1CCN(c2nc(-c3ccccc3)cs2)CC1	11.8	-5.0	0.8	0.9	22.3
O=C(NNC(=S)Nc1cccc2ccccc12)c1cccc(Br)c1	96.0*	5.5	0.1	0	91.2*
Cc1ccc(NS(=O)(=O)c2ccc(NC(=O)c3cccs3)cc2)cc1	51.4*	5.2	0.7	0.5	32.2
O=C(c1ccc(Cl)cc1)N1CCN(C(=O)c2ccco2)CC1	10.4	-0.4	0.8	0.9	21.9
O=c1oc(-c2ccccc2F)nc2c1cnn2-c1ccccc1	3.4	2.1	0.9	1	9.0
SMILES	CYP2C9 inh	EphB4 antag	CYP2C19 act	CYP2C9 act	CYP2C19 inh
Cn1nnc(NC(=O)c2ccccc2)n1	x	12.5	x	x	x
O=c1c2ccccc2oc2nc3ccn(Cc4ccncc4)c(=O)c3cc12	59.1*	0.6	0.6	0.4	41.0
Cc1cccc(NCc2nc(-c3ccccc3)no2)c1	30.8	3.8	0.5	0.7	46.2
CN(Cc1ccccc1)S(=O)(=O)c1ccc(C(=O)Nc2nnc(C3CC3)o2)cc1	85.3*	-0.5	0.8	0.1	21.7
O=C(OCc1nnc(-c2ccccc2)o1)c1ccco1	6.5	8.6	0.8	0.9	18.1
Cc1ccc2c(c1)N=C(c1ccc(Cl)cc1)CO2	13.5	-0.1	0.9	0.9	14.9
CCOC(=O)N1CCN(C(=O)CSCc2ccc(C)cc2)CC1	13.0	1.8	0.9	0.9	12.2
CCn1c(COc2ccccc2C)nc2ccccc21	x	-0.9	x	x	x
COc1ccc(C2N=C(c3ccccc3)NC(c3ccccc3)=N2)cc1	x	2.5	x	x	x
Cc1nc(NCCO)c(C#N)c2c1COC(C)(C)C2	-1.6	7.0	1.1	1	-8.2
O=C(c1ccccc1)c1ccc(C(=O)N2CCN(c3ccc(F)cc3)CC2)o1	80.7*	6.6	0.1	0.2	89.1*
COc1ccc([N+](=O)[O-])cc1NC(=S)NC(NC(=O)Cc1ccc(OC)c(OC)c1)C(Cl)(Cl)Cl (stereo unspecified)	57.7*	0.9	0.7	0.4	31.2
COC(=O)c1[nH]c2cccc(OC)c2c1NC(=O)CCN1CCN(c2cccc(Cl)c2)CC1	9.0	-0.6	0.9	0.9	6.6
CSc1nc(SCC(N)=O)c2c3c(sc2n1)CN(C)CC3	24.3	-4.4	0.7	0.8	26.7
Cc1cc(C)n(Cc2n[nH]c(=S)n2Cc2ccccc2)n1	14.4	8.6	0.7	0.9	25.8
O=C(CSc1nnc(-c2ccc(F)cc2)o1)N1CCN(C(=O)c2ccco2)CC1	20.9	2.9	0.8	0.8	22.8
COc1ccc(NC(=O)CSc2nnc(-c3cccnc3)o2)cc1	30.4	3.8	0.7	0.7	27.5
COc1ccc(OC)c(N(CC(=O)NC2CC2)S(=O)(=O)c2ccc(C)cc2)c1	79.9*	0.8	0.2	0.2	83.5*
CC(C)Oc1ccc(-c2cc(=O)[nH]c(=O)[nH]2)cc1	-27.4	-0.8	1.2	1.3	-16.5
CCn1c(-c2cccnc2Cl)nc2cc(Cl)c(Cl)cc21	67.1*	-7.0	0.5	0.3	49.6
Cc1ccccc1CSc1nsc(N)n1	18.4	5.9	0.7	0.8	29.9
O=C(Nc1ccc(N2C(=O)C3C4C=CC(C4)C3C2=O)cc1)Nc1cccnc1 (stereo unspecified)	60.3*	-0.1	0.9	0.4	5.4
Cc1cc(C)c2c(N)c(S(=O)(=O)c3ccccc3)sc2n1	-196.2	-1.3	0.4	3*	55.6*
CCOC(=O)c1sc2ccccc2c1OC(=O)c1ccccc1	90.3*	4.5	0.2	0.1	84.9*
O=C(NCc1nc2ccccc2[nH]1)c1ccc(Cl)c(S(=O)(=O)N2CCCC2)c1	45.1	0.9	0.3	0.5	65.4*
